Test results from ChEMBL document CHEMBL3988442, “University of Dundee, Small-Polar-MMV Screening Library” (2021).
For some of these results: Potency and affinity values are given separately.

Assays:
Set-up in all cases: scale not given: direction of the effect not stated beside the values
[1] = molecular target: Protein translocase subunit SecA (Escherichia coli (strain K12)) (UniProt P10408); test: Assay to Identify E. coli SecA ATPase Inhibitors; format: functional; conditions: 30 µM
[2] = molecular target: T1, Ubiquitin-activating enzyme e1, putative (Leishmania donovani (strain BPK282A1)) (UniProt E9BSI1); test: Leishmania donovani Ubiquitin Activating Enzyme (LdE1); format: functional; conditions: 30 µM
T1 sequence (whole entry): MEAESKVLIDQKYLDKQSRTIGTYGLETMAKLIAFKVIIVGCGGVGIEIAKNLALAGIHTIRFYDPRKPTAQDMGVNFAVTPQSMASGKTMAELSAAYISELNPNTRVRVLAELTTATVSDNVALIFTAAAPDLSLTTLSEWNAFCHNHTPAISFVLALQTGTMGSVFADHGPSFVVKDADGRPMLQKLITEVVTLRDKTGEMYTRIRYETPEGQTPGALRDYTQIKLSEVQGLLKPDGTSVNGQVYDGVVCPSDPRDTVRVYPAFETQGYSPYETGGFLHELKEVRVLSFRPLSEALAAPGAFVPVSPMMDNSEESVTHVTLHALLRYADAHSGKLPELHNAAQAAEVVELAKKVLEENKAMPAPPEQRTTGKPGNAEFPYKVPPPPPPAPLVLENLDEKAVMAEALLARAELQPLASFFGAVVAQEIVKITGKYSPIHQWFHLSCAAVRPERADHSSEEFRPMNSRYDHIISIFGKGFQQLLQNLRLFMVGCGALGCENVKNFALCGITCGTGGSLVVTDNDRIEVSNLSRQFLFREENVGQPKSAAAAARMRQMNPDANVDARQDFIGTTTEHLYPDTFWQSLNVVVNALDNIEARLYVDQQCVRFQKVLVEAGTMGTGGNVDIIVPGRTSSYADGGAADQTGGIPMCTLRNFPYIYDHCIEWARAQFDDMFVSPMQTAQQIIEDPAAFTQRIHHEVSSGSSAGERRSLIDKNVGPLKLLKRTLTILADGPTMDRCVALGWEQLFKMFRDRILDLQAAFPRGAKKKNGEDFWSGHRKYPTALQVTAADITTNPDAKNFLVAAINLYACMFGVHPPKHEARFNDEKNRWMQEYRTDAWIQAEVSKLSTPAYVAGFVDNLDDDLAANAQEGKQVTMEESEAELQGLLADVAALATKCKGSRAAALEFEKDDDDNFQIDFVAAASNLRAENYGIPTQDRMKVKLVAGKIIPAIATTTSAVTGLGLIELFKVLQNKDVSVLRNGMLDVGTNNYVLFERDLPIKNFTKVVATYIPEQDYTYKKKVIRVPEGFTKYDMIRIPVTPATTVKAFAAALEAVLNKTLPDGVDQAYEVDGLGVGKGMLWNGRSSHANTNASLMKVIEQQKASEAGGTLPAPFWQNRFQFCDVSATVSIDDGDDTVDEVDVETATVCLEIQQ

[3] = molecular target: AMP-activated protein kinase, AMPK (Homo sapiens) (UniProt P54646+O43741+P54619+Q9UGJ0+Q9Y478+Q13131+Q9UGI9); test: AMP-dependent Kinase enzyme assay. An in vitro enzyme assay that detects ADP turnover that is directly proportional to AMPK activity. This uses naive AMPK that is activated during the assay with MK-8722; format: functional; conditions: 30 µM
[4] = molecular target: Sialic acid-binding Ig-like lectin 9 (Homo sapiens) (UniProt Q9Y336); test: Hs-Siglec9 ALPHAscreen SOP 20170721; conditions: 10 µM
Chain of Sialic acid-binding Ig-like lectin 9 (Homo sapiens) (Q9Y336 whole entry): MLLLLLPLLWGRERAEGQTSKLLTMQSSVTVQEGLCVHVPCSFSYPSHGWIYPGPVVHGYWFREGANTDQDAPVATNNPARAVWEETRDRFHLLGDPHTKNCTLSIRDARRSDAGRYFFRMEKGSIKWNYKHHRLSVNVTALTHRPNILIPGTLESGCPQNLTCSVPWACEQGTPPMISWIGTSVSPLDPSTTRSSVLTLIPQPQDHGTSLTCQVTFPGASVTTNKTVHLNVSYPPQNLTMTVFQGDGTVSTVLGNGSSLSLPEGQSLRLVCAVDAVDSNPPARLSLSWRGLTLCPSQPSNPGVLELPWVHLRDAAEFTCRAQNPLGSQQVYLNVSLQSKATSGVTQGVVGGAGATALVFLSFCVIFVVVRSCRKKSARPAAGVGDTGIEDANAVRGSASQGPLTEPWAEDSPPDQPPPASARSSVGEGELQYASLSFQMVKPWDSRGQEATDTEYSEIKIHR

[5] = test system: Trypanosoma cruzi; test: Trypanosoma cruzi phosphomannomutase and mannose-1-phosphate guanylyltransferase assay; format: functional; conditions: 10 µM
[6] = molecular target: T2, Arginase-2, mitochondrial (Homo sapiens) (UniProt P78540); test: in vitro enzyme assay to detect the production of urea directly proportional to the activity of Arginase II; format: functional; conditions: 33.3 µM; also: in the data most compounds retested in dose-response had high values
T2 sequence (whole entry): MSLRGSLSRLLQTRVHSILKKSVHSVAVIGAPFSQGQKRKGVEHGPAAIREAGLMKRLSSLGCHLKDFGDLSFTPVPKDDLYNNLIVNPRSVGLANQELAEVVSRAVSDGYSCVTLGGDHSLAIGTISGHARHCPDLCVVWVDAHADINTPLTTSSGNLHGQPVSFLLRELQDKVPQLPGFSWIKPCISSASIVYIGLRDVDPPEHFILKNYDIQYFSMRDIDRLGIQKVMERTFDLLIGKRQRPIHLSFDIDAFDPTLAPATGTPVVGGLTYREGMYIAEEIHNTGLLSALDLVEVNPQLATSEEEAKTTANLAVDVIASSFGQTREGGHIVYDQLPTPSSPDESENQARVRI

[7] = molecular target: T3, Proteasome subunit beta (Trypanosoma cruzi) (UniProt O96673); test: Trypanosoma cruzi proteasome chymotrypsin-like activity (TcProtChymo) assay.; also: in the data most compounds retested in dose-response had high values; format: functional; conditions: 9.37 µM
T3 sequence (whole entry): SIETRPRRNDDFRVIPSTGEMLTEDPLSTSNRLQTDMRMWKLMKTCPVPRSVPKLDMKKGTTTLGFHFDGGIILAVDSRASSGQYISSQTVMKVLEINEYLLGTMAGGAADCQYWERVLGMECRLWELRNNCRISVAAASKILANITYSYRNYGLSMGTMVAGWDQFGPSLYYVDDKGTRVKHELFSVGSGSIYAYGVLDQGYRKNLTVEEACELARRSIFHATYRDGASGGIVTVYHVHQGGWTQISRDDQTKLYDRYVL

[8] = organism: Homo sapiens; test: To identify inhibition of the IFN signalling (Jak-Stat) pathway via expression of an eGFP reporter gene under the control of an IFN-stimulated response element (ISRE) containing MxA promoter.; format: functional; conditions: 30 µM
[9] = molecular target: T4, Tyrosyl-tRNA synthetase, putative (Trypanosoma cruzi (strain CL Brener)) (UniProt Q4DSP6); test: Trypanosoma cruzi tyrosyl tRNA synthetase (TcYRS) _High Tyrosine SOP; format: functional; conditions: 30 µM; also: in the data most compounds retested in dose-response had high values
T4 sequence (whole entry): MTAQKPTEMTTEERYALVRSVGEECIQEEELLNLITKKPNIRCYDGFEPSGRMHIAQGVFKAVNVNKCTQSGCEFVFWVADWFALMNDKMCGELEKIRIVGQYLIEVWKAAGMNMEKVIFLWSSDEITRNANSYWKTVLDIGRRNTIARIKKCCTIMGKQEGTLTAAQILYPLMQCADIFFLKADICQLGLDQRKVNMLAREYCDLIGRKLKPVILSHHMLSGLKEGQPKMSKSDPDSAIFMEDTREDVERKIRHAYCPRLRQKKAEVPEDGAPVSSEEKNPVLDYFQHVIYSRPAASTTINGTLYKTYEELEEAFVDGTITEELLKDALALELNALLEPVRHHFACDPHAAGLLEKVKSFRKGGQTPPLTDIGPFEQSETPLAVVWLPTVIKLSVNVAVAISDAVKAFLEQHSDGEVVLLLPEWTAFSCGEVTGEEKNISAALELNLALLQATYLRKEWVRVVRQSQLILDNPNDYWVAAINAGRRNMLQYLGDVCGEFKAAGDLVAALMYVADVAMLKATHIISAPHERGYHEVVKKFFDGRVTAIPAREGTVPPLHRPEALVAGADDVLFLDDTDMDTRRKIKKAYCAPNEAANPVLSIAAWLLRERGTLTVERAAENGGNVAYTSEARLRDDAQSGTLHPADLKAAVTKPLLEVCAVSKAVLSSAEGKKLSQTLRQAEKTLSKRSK

[10] = molecular target: T4, Tyrosyl-tRNA synthetase, putative (Trypanosoma cruzi (strain CL Brener)); test: Trypanosoma cruzi tyrosyl tRNA synthetase (TcYRS) SOP; format: functional; conditions: 30 µM
[11] = molecular target: Chromo domain-containing protein 1 (Saccharomyces cerevisiae (strain ATCC 204508 / S288c) (Baker's yeast)) (UniProt P32657); test: ScCHD-1 Enzyme Inhibition Assay; format: functional; conditions: 30 µM; also: in the data most compounds retested in dose-response had high values
Chain of Chromo domain-containing protein 1 (Saccharomyces cerevisiae (strain ATCC 204508 / S288c) (Baker's yeast)) (P32657 whole entry, the tested form may be a part): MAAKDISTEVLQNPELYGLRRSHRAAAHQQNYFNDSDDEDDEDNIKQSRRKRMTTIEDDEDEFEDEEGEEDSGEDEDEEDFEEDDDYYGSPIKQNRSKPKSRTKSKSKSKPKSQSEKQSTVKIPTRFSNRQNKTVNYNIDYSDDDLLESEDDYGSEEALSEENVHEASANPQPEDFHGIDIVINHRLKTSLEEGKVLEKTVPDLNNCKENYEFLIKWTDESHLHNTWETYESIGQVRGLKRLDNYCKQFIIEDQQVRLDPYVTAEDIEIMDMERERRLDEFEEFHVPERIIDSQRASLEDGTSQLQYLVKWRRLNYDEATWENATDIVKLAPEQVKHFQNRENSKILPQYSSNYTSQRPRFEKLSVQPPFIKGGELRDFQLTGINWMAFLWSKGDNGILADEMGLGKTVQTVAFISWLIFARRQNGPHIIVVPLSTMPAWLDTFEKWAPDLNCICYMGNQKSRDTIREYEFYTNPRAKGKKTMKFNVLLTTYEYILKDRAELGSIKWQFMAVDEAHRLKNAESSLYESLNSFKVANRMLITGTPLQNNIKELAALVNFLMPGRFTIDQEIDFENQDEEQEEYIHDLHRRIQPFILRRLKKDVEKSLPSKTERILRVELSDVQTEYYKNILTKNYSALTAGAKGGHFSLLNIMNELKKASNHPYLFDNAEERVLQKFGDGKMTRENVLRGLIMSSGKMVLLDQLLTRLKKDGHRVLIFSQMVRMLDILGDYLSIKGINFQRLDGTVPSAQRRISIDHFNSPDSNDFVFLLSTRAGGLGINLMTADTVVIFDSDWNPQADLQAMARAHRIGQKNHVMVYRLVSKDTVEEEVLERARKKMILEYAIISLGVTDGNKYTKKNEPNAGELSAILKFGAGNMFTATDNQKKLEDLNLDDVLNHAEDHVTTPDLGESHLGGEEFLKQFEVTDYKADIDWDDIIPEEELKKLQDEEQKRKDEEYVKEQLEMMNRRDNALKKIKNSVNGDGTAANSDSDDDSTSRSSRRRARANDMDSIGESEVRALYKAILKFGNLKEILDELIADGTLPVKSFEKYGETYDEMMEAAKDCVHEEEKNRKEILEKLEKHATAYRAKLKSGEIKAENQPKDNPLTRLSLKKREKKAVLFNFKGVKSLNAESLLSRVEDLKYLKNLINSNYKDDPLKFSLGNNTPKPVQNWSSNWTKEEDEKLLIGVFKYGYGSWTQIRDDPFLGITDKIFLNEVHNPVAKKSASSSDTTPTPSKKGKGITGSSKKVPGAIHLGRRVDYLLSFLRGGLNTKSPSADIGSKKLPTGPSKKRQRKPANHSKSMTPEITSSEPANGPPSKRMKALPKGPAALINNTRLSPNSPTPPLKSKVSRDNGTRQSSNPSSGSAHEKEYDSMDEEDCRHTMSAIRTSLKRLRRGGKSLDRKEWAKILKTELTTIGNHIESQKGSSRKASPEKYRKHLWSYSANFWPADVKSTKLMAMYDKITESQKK

Chain of Protein translocase subunit SecA (Escherichia coli (strain K12)) (P10408 whole entry): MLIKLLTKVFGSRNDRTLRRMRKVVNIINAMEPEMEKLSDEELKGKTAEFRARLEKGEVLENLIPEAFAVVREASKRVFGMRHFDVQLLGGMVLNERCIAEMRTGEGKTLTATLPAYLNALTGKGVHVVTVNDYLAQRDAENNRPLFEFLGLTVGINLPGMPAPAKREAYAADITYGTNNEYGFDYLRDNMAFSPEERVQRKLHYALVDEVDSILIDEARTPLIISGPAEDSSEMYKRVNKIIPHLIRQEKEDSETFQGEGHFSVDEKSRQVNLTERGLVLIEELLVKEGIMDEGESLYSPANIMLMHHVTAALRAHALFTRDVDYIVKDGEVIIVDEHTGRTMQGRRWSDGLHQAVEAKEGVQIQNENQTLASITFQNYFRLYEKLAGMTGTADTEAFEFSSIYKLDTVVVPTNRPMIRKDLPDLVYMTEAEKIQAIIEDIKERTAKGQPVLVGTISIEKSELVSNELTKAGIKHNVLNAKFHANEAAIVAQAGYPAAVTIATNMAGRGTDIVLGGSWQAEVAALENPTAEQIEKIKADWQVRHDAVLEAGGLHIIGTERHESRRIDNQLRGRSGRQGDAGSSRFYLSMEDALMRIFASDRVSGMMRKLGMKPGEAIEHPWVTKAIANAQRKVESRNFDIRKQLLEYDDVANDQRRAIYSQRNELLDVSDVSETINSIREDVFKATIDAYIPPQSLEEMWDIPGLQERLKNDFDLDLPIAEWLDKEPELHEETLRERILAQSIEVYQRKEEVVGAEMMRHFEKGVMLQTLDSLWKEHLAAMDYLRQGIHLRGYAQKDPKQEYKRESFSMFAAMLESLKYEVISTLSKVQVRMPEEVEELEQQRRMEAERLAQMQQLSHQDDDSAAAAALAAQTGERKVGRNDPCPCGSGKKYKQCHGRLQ

Row | Compound | Percent Effect [1] [%] | Percent Effect [2] [%] | Percent Effect [3] [%] | Percent Effect [4] [%] | Percent Effect [5] [%] | Percent Effect [6] [%] | Percent Effect [7] [%] | Percent Effect [8] [%] | Percent Effect [9] [%] | Percent Effect [10] [%] | Percent Effect [11] [%]
1 | CCc1nc(NCCCOC)c2c(n1)c(C)nn2C | 0.06 | 17.3 | 0.763 | 2.98 | 1.18 | -0.176 | 20.1 | 29.9 | 5.29 | 17.9 | -11.5
2 | CN(C)C(=O)NC[C@H]1OC[C@@H]2CCN(Cc3ccoc3)C[C@@H]21 | 2.83 | 2.67 | 24.1 | -3.37 | -5.41 | -66.8 | 8.38 | 36.1 | 3.12 | 10 | -4.56
3 | O=C(c1ccc(F)cc1)N1C[C@@H]2OCCN(c3ncccn3)[C@@H]2C1 | -5.16 | 5.33 | 3.73 | 9.86 | -5.02 | -19.9 | 5.98 | -2.35 | 2.08 | 15 | -9.01
4 | Cc1nc(C)n(CC2CCCCN2Cc2nnc(C3CC3)o2)n1 (stereo not drawn) | 0.312 | 2.6 | 3.13 | 1.14 | 3.37 | 0.712 | 1.69 | 1.94 | 0.971 | 7.32 | -9.02
5 | O=C(Cc1ccc(-n2cccn2)cc1)N1CCCC(n2cccn2)C1 (stereo not drawn) | -9.35 | 10.4 | -6.09 | -18.3 | 11.5 | -1.9 | 13.8 | -3.32 | 6.67 | 11.8 | -20
6 | O=C(c1ccncc1)N1CCC(c2nc(O)cc(-c3cccnc3)n2)C1 (stereo not drawn) | -0.62 | 21.3 | -34.2 | -1.55 | 3.74 | 26.8 | 8.55 | 17.1 | 8.51 | 11.5 | -5.75
7 | c1ccc(-c2nccc(CNCC3CCCN3c3cccnn3)n2)cc1 (stereo not drawn) | -3.71 | -18.4 | 3.25 | -4.68 | -0.94 | 0.383 | -0.501 | 20.1 | 6.37 | -2.44 | 11.3
8 | CC(C)CCNC(=O)c1sccc1N(C)S(=O)(=O)c1ccccc1 | -0.473 | 23.7 | -3.53 | -18.2 | -0.0974 | -3.55 | 10.3 | 23.3 | -3.19 | 5.2 | -3.5
